# Measurements published in PubChem BioAssay (NCI).
# This is part of a sample that, as a whole, favours compounds with a hit. Of some 83,000 tested, about 20% had one in any assay.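 Method: cells in 96-well plates; compound added at one concentration; 48 h incubation; percent growth measured; values under 10 scored active.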 A number with no mark means an inactive call. Calls of active or inactive are those of the source.
# Tests used:
# Experiment in all cases: NCI-60 one-dose screen, 48 h (100 = growth as untreated, 0 = no growth, -100 = all killed)
# Settings in all cases: 10 µM unless noted
# T-47D breast = system: T-47D breast
# BT-549 breast = system: BT-549 breast
# MDA-MB-435 melanoma = system: MDA-MB-435 melanoma
# SW-620 colon = system: SW-620 colon
# MCF7 breast = system: MCF7 breast
# HCT-116 colon = system: HCT-116 colon
# HCC-2998 colon = system: HCC-2998 colon
# KM12 colon = system: KM12 colon
SMILES,growth (T-47D breast),growth (BT-549 breast),growth (MDA-MB-435 melanoma),growth (SW-620 colon),growth (MCF7 breast),growth (HCT-116 colon),growth (HCC-2998 colon),growth (KM12 colon)
COc1cc2cc(Oc3ccc(NC(=O)Nc4cccc(C(F)(F)F)c4)cc3)c(C)nc2cc1OCCN(C)C,91.8%,119%,96.6%,111%,69.2%,82.8%,105%,98.2%
COc1cc2oc(-c3cccc(NC(=O)c4cc(NC(=O)[C@H](C)NC(=O)OC(C)(C)C)ccc4C)c3)cc(=O)c2c(OC)c1OC,28.2%,84.9%,90%,92.9%,67%,58%,78.6%,71.1%
C#CCOc1ccc(C(Nc2ccc(Cl)cc2)c2nnnn2C2CCCCC2)cc1 (stereo not given),74.4%,85.7%,98%,94.2%,75.5%,61.4%,98.7%,95.9%
O=c1oc2ccc(-c3ccc(F)cc3F)cc2c(=O)n1-c1cccc(C(F)(F)F)c1,6.01% (active),3.66% (active),6.94% (active),14.2%,2.43% (active),4.36% (active),16.4%,6.11% (active)
O=C(NNc1nc2cc(F)c(F)cc2n2cccc12)c1ncccn1,14.8%,36.8%,26.1%,26.4%,16.9%,31.2%,62.4%,25.6%
Oc1ccc(-c2nnc(SCc3ccc(O)c4ncccc34)n2-c2ccccc2)cc1,14.8%,26.9%,21.5%,16.4%,2.53% (active),12.7%,27.3%,17.3%
COc1ccccc1/C=C/C(=O)c1nnn(-c2ccc(C(=O)O)cc2)c1C,87.9%,96.4%,87.8%,102%,54.2%,68%,102%,93.8%
O=C(/C=C1\C=CN(CCCCO)c2ccccc21)n1ccc2ccccc21,99.6%,112%,106%,104%,95.8%,108%,112%,100%
COc1ccc([C@@H]2[C@@H](O)C(=O)N2c2cc(OC)c(OC)c(OC)c2)cc1,67.1%,-13.4% (active),-28.6% (active),19.4%,11.9%,3.82% (active),21.8%,14%
CCOC(=O)C1=C(C)N=C2Sc3ccccc3N2C1c1ccccc1 (stereo not given),76.6%,92.2%,102%,92.2%,106%,65%,97.1%,93.9%
Cc1cc(=O)n2nc(-c3c[nH]c4ccccc34)sc2n1,92.2%,108%,103%,94.4%,73.2%,109%,107%,101%
O=C(NNc1nc2cc(F)cc(F)c2n2cccc12)c1ccncn1,-1.57% (active),12.2%,26.3%,20.8%,4.99% (active),18.6%,57.5%,21.6%
Cc1cc(NS(=O)(=O)c2ccc(-c3cnc(C4CC4)o3)cc2)ccc1I,32.5%,36%,3.85% (active),25.5%,25.4%,28.3%,63.8%,27.4%
O=C1Nc2cc(OC(F)(F)F)ccc2Oc2ccc(-c3ccnc(N4CC[C@H](O)C4)c3)cc21,62.3%,-18.7% (active),-57.3% (active),-19.3% (active),0.967% (active),-40.5% (active),0.963% (active),-12.9% (active)
CC(=O)NC(C)(C)C(=O)N1CCC[C@H]1C(=O)NC(C)(C)C(=O)N[C@@H](C)C(=O)NC(C)(C)C(=O)N[C@@H](C)C(=O)N[C@@H](CCC(N)=O)C(=O)NC(C)(C)C(=O)N[C@H](C(=O)NC(C)(C)C(=O)NCC(=O)N[C@@H](CC(C)C)C(=O)NC(C)(C)C(=O)N1CCC[C@H]1C(=O)N[C@H](C(=O)NC(C)(C)C(=O)NC(C)(C)C(=O)N[C@@H](CCC(N)=O)C(=O)N[C@@H](CCC(N)=O)C(=O)N[C@H](CO)Cc1ccccc1)C(C)C)C(C)C,55.7% [4.25 µM],23.5% [4.25 µM],71% [4.25 µM],91% [4.25 µM],17% [4.25 µM],67.7% [4.25 µM],70.3% [4.25 µM],98.2% [4.25 µM]
COc1ccc(-c2cc(-c3cccc4ccccc34)n3c(n2)nc2ccccc23)cc1,24.2%,69.9%,53.4%,40.6%,19.6%,37.9%,88.3%,62.4%
O=C(/C=C1\C=CN(CCCCF)c2ccccc21)n1ccc2ccccc21,91%,114%,106%,105%,91.8%,105%,106%,112%
CN1C(=O)/C(=C/C=C/c2ccco2)SC1=S,63%,55.1%,95.8%,104%,24.2%,54.4%,99.2%,91.3%
NC(=S)N/N=C(/C=C/c1cn(-c2ccccc2)nc1-c1ccc(Cl)cc1)c1cc2ccccc2oc1=O,38.7%,87.1%,55.6%,29.6%,29.6%,31.1%,66%,36.2%
CC(C)=CCC[C@](C)(O)[C@H]1CC[C@]2(C)[C@@H]1CC[C@@H]1[C@@]3(C)CCC(NC(=O)c4ccccc4C(=O)O)C(C)(C)[C@@H]3CC[C@]12C (stereo not given in full),79.4%,113%,51.2%,91%,73%,86.9%,96.5%,87.9%
CCN(CC)CCN1C(=O)c2c(c3c4cccnc4[nH]c3c3ccc4ccccc4c23)C1=O,66%,85.8%,87.6%,53.4%,17.4%,63.1%,77.8%,81.8%
CC1CCc2c(sc3nc(SCC(=O)N/N=C/c4cccc(O)c4O)n(-c4ccccc4)c(=O)c23)C1 (stereo not given),74.5%,127%,88.4%,85.4%,88.3%,85.8%,104%,88.9%
O=C(COc1ccc(C2SCC(=O)N2c2ccccc2)cc1)c1ccccc1 (stereo not given),81.5%,92%,103%,104%,88.3%,94.8%,102%,99.4%
N#Cc1c(-c2ccccc2)cc(-c2c[nH]c3ccccc23)nc1-c1c[nH]c2ccccc12,86.7%,94.7%,103%,102%,95%,103%,93.6%,103%
COc1ccc(CCN2C(=O)/C(=C/c3nc(CO)cs3)SC2=S)cc1,76.4%,97.1%,96%,93.7%,16%,59.9%,107%,17.8%
CCN1CCN(Cc2ccc(C(=O)Nc3nc4ccc(Oc5ccnc(C(=O)NC)c5)cc4s3)cc2C(F)(F)F)CC1,18.7%,45.3%,46%,-17.2% (active),16.3%,18%,62.8%,48.4%
O=C1[C@H]2Cc3c([nH]c4ccccc34)[C@@H](c3ccc(Cl)cc3)N2C(=O)CN1C1CCN(Cc2c(Cl)cccc2Cl)CC1,84.8%,97.2%,97.1%,106%,87%,87.9%,101%,87.9%
CCc1ccc(NC(=O)N[C@@H](Cc2cccc(F)c2)C(=O)N[C@@H]2C(=O)N3CCC[C@H]3C(=O)N3CCCC[C@H]3C(=O)N[C@@H](C)C(=O)N3C[C@H](C)C[C@H]3C(=O)O[C@H]2C)c(F)c1,29.6%,17.9%,19.2%,34.4%,15.2%,3.62% (active),5.04% (active),33.6%
CS(=O)(=O)c1ccc2c(c1)c1c(n2S(=O)(=O)c2ccc(Cl)cc2)CCCC1,23%,-1.38% (active),-11% (active),9.36% (active),16.9%,19.2%,30.1%,29.3%
C=CCn1c(SCC(=O)Nc2cccc(C(=O)/C=C/c3ccc(Br)cc3)c2)nc2ccccc2c1=O,76%,45.8%,86.9%,76.3%,26.6%,8.62% (active),93.8%,81.3%
